Results reported in the supplement of paper PMC6555819.

Assays:
Experiment in all cases: PBM binding z-score (relative to random genomic background probes); higher = stronger binding; sequences stand for … in GC…GCGATTGACAGCGTAGAATGAAGG
[1] = test system: PPARg:RXRa DBDmut IVT, anti-RXR (DBD mutation: RXRa K156A/R161A, NR concentration 270 nM, RXRa partner concentration 90 nM)
Outline: (§1)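 The probes on custom Agilent 4×180K protein-binding microarrays were double-stranded, with 34-nt variable regions bearing direct-repeat seeds, single-nucleotide variants, half-site ablations and random human genomic background sequences. Incubation lasted 1 h with ligand-free nuclear receptor dimers in PBS pH 7.4, 2% milk, 0.02% Triton X-100, 1 mM DTT, 0.2 mg/mL BSA and 0.4 mg/ml salmon testes DNA. Antibodies against each partner (one per run) detected bound dimers, and fluorescence scans were regression-normalized. Binding z-scores take the random background probes as reference.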

[2] = test system: PPARg:RXRa IVT, anti-PPARg (NR concentration 270 nM, RXRa partner concentration 90 nM)
Outline: as §1

[3] = test system: PPARg DBDmut:RXRa IVT, anti-PPARg (DBD mutation: PPARg1 K132A/R137A, NR concentration 270 nM, RXRa partner concentration 90 nM)
Outline: as §1

[4] = test system: PPARg DBDmut IVT, anti-PPARg (DBD mutation: PPARg1 K132A/R137A, NR concentration 270 nM)
Outline: as §1

[5] = test system: PPARg homodimer (NR concentration 180 nM)
Outline: as §1

[6] = test system: PXR:RXRa (NR concentration 270 nM, RXRa partner concentration 90 nM)
Outline: as §1

[7] = test system: PXR homodimer (NR concentration 270 nM)
Outline: as §1

[8] = test system: RARa:RXR (NR concentration 270 nM, RXRa partner concentration 90 nM)
Outline: as §1

[9] = test system: RARa homodimer (NR concentration 270 nM)
Outline: as §1

[10] = test system: RARb:RXRa (NR concentration 270 nM, RXRa partner concentration 90 nM)
Outline: as §1

[11] = test system: RARb homodimer (NR concentration 270 nM)
Outline: as §1

[12] = test system: RARg:RXRa (NR concentration 270 nM, RXRa partner concentration 90 nM)
Outline: as §1

[13] = test system: RARg homodimer (NR concentration 270 nM)
Outline: as §1

[14] = test system: RXRa DBDmut IVT, anti-RXR (DBD mutation: RXRa K156A/R161A, NR concentration 90 nM)
Outline: as §1

[15] = test system: RXRa homodimer (NR concentration 180 nM)
Outline: as §1

[16] = test system: THRa:RXRa (NR concentration 90 nM, RXRa partner concentration 90 nM)
Outline: as §1

[17] = test system: THRa homodimer (NR concentration 90 nM)
Outline: as §1

[18] = test system: VDR homodimer (NR concentration 270 nM)
Outline: as §1

| Sequence | PBM binding z-score [1] | PBM binding z-score [2] | PBM binding z-score [3] | PBM binding z-score [4] | PBM binding z-score [5] | PBM binding z-score [6] | PBM binding z-score [7] | PBM binding z-score [8] | PBM binding z-score [9] | PBM binding z-score [10] | PBM binding z-score [11] | PBM binding z-score [12] | PBM binding z-score [13] | PBM binding z-score [14] | PBM binding z-score [15] | PBM binding z-score [16] | PBM binding z-score [17] | PBM binding z-score [18] |
| --- | --- | --- | --- | --- | --- | --- | --- | --- | --- | --- | --- | --- | --- | --- | --- | --- | --- | --- |
| ATACCAAGGTGATCGCGAGGTCGTTGATACTAAC | 0.441 | 1.35 | 0.0109 | 0.101 | 0.588 | 3.17 | 1.13 | 1.84 | -0.462 | 1.24 | 1.51 | 2.37 | 0.886 | 0.551 | 1.42 | 3.11 | 1.61 | 2.67 |
| GCGACTGGGGCATCAGCAGGTTTCCATAACTTAA | 3.74 | 2.62 | -1.63 | -0.793 | 0.145 | -0.54 | -0.0807 | -0.096 | -0.582 | 0.524 | 0.345 | -0.102 | -0.261 | 0.099 | -0.0783 | -0.0527 | -0.144 | 0.168 |
| GATACAGGGTCAGCTGGAGGCCAGAGTATGGAAA | 1.09 | 2.28 | -0.601 | -0.834 | 2.9 | 3.53 | -0.0691 | 5.12 | 0.139 | 4.3 | 3.23 | 6.73 | 5.23 | 1.38 | 4.35 | 3.16 | 0.136 | 0.57 |
| TCTTGTAGATCAAAAGTTAAGAAAGCCGAAGCCT | 1.79 | 0.791 | 1.09 | 0.787 | -0.327 | 0.243 | -0.268 | 0.155 | -0.386 | -0.12 | -0.728 | 0.0681 | -0.147 | 0.742 | 0.126 | -0.34 | -1.33 | -0.181 |
| TCAGACAGGTGACGGTAACTCAGGTACGCAGTCG | 2.24 | 1.37 | 0.209 | 0.0566 | 0.126 | 0.109 | -0.211 | 0.171 | 0.103 | 0.885 | 0.517 | 0.188 | 0.328 | 0.683 | 0.84 | 0.492 | 0.00718 | -0.0333 |
| ATCTCTAGGTAACAAGTTCAGTGAAAGAGAGGAC | 3.46 | 3.2 | 1.03 | 1.64 | 1.58 | 1.71 | 2.41 | 0.933 | 1.19 | 1.85 | 1.78 | 1.52 | 1.61 | 1.06 | 0.955 | 1.68 | 0.986 | 3.36 |
| ACAGACAGATGAGTGAAGGTAACTCAGCTGGACG | -0.101 | 0.00181 | 0.781 | 0.138 | 0.692 | -0.0478 | 0.186 | 0.101 | 0.524 | -0.14 | -0.259 | 0.311 | 0.543 | -0.223 | 0.367 | 0.16 | -0.331 | -0.0316 |
| TCATATAGGCAAAGGTGAAAGTCGAACGATATGA | 2.2 | 2.33 | 0.797 | 0.292 | 0.811 | 1.04 | 0.14 | 2.02 | 0.326 | 1.74 | 1.42 | 1.59 | 1.08 | 0.694 | 2.3 | 1.22 | -0.37 | -0.123 |
| TCTAGTTGGTCACGGAGGTCTCACACGACGGGTA | 2.19 | 2.67 | 0.65 | 1.23 | 1.03 | 0.478 | -0.307 | 0.619 | -0.249 | 1.91 | 1.65 | 1.31 | 1.72 | 0.721 | 1.01 | 0.636 | 0.268 | 0.33 |
| CCAGACAGGTGAGAAGCTAACTCAGCCTCGATTA | 1.24 | 0.141 | -0.708 | -1.08 | 0.381 | -0.471 | -0.163 | -0.265 | 0.766 | 0.227 | 0.0853 | -0.181 | 0.0316 | -0.135 | 0.129 | 0.183 | -0.194 | -0.0982 |
| CCTATTAGTTGACCATAAGGGCAACCGTAGCTCG | 0.583 | 0.704 | 0.408 | 0.82 | 1.76 | 0.746 | 0.617 | 0.869 | 1.7 | 1.66 | 1.93 | 1.09 | 1.25 | 0.707 | 0.63 | 1.92 | 1.29 | 0.902 |
| CCTTACGGGTCACTGACGGGTTATAGCATTTGGA | 2.64 | 3.56 | 0.267 | 0.298 | 3.14 | 3.66 | -0.038 | 4.82 | 0.976 | 4.04 | 3.38 | 5.58 | 4.49 | 1.51 | 5.1 | 2.74 | 0.301 | 0.822 |
| CCTAGCAGGCCAACCTGGGTCACTCAAGGCTTGA | 1.14 | 1.46 | -0.885 | -0.95 | 0.425 | 1.46 | -0.576 | 1.44 | 0.141 | 1.96 | 2.56 | 1.54 | 2.02 | -0.209 | 1.23 | 3.63 | 0.233 | -0.163 |
| TCTAGCAGGCCAGAGGGTCACTCGAGAGGTACGG | 0.838 | 0.906 | -0.167 | -1.13 | 0.221 | 1.24 | -0.669 | 2.4 | -0.335 | 2.19 | 2.65 | 2.47 | 2.33 | 0.0685 | 2.58 | 1.37 | -0.427 | 0.163 |
| AGTCAAAGTTCACTAGGTAACGTAAGATTCAGCT | 2.87 | 5.16 | 1.07 | 1.01 | 2.38 | 3.71 | 2.66 | 2.74 | 0.986 | 4.72 | 3.81 | 4.81 | 5.08 | 4.23 | 3.76 | 2.22 | 0.232 | 3.29 |
| GCAGCTAGGTCAACTGATGGTCAGCTAAAGCTCG | 4.33 | 4.15 | -0.285 | -1.01 | 1.13 | 1.2 | -0.968 | 2.49 | -0.66 | 4.24 | 3.08 | 5.02 | 5.33 | 0.798 | 2.52 | 2.6 | 0.305 | -0.435 |
